Laboratory results from publication PMC7819943, “Rice protein-binding microarrays: a tool to detect cis-acting elements near promoter regions in rice”.
Whole data set: some 68,000 sequences, median “fluorescence intensity (a.u.)” near 9,100, cut for the highest 2% near 16,000. Shown is part of a subset that was picked to be rich in the highest values.

Molecular target: OsWRKY34 (Oryza sativa, UniProt Q0JBA9 1-250)
Test: protein-binding microarray (RPBM); PBS, 2% BSA, 51.3 ng/ul salmon testes DNA, 50 uM zinc acetate, 200 nM TF, 25 C, 1 h; high values mean tight binding
Conditions: protein: recombinant; tags: N-terminal polyhistidine and DsRed monomer fusion (pET32a); label: CyDye5-dUTP incorporated in the synthesized complementary strand; 3' TTTTT single-stranded linker to array surface; dsDNA, one strand shown
Procedure, shortened: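 Per-feature fluorescence intensity (arbitrary units), read on an Axon 4000B scanner, is the binding signal. Transcription factors carrying an N-terminal polyhistidine tag and DsRed fusion were expressed in E. coli BL21-CodonPlus and purified on Ni–NTA. A custom Agilent array, made double-stranded by primer extension with Cy5-dUTP and blocked with 2% BSA, was incubated with 200 nM protein in PBS, 2% BSA, salmon testes DNA and 50 µM zinc acetate at 25 °C for 1 h and then washed.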

OsWRKY34, sequence (Q0JBA9 entry or part of it): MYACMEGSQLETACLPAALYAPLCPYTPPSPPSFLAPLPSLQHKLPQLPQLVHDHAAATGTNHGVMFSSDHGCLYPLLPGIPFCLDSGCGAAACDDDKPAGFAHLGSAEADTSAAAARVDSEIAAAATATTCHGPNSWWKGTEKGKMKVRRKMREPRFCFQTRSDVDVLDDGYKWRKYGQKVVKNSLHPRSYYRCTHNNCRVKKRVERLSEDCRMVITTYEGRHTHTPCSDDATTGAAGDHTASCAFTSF

| Sequence | binding signal |
| --- | --- |
| GTCGTCTCATACCAATCGTGCGGCGGCGGCGGCGGGGATGCGGAGTCACCTAGTGCAG | 10400 fluorescence intensity (a.u.) |
| TGCTTGCTTGCTTGGTTTGATTGGTGGAGGTGGGAGGAGTCGGAGTCACCTAGTGCAG | 8520 fluorescence intensity (a.u.) |
| ATTTTTTATTTCTTTTGTTTCAAATTTCAGTTCTTTTTATCGGAGTCACCTAGTGCAG | 9720 fluorescence intensity (a.u.) |
| TGTGTTGGTGATGTCGATGTGTGGGTGGTGGTTTTTTTTTCGGAGTCACCTAGTGCAG | 13800 fluorescence intensity (a.u.) |
| GGGAGGGGCGGCCCAGCGGCAGCGGAGGGGAGGGAGGATGCGGAGTCACCTAGTGCAG | 8640 fluorescence intensity (a.u.) |
| ATTATATTTTAGGTCGCATTTTGATTCTTTTCATGTAATCCGGAGTCACCTAGTGCAG | 8660 fluorescence intensity (a.u.) |
| GCTTGCCAACTTGTCCCAAATTTCCTTCGGCGTTTTTTCACGGAGTCACCTAGTGCAG | 10800 fluorescence intensity (a.u.) |
| GAGCGGGGCGGGGCTGCATTTGGCGTCGCGATGGACCTCACGGAGTCACCTAGTGCAG | 12600 fluorescence intensity (a.u.) |
| GGCCATCATCATTTGTTCCTCATCTTACTCTAGCTTCTCCCGGAGTCACCTAGTGCAG | 9470 fluorescence intensity (a.u.) |
| TTACAAACAAAAACTCAAAATCCCTTATATTTTGGGACAGCGGAGTCACCTAGTGCAG | 64700 fluorescence intensity (a.u.) |
| CCTCCCTTGTTTTCTGTACCAATACGTGATGCACCGGTCTCGGAGTCACCTAGTGCAG | 8440 fluorescence intensity (a.u.) |
| TGTGGGACGATGGGGAGGTGTGGGGACGCACGCGGGGCGACGGAGTCACCTAGTGCAG | 10200 fluorescence intensity (a.u.) |
| TCCGGGCTGGGTGGGTGGGGTGGGGATGGAGCTTGCCTGGCGGAGTCACCTAGTGCAG | 24100 fluorescence intensity (a.u.) |
| GGGAGAGGGGTGTGGGGCGGAGAGGGAGAGGGAGATGGGACGGAGTCACCTAGTGCAG | 9680 fluorescence intensity (a.u.) |
| TGTAGTTGTGAGTGTATTCGTTTGTACTGTTTTTTTTATACGGAGTCACCTAGTGCAG | 11900 fluorescence intensity (a.u.) |
| AAATTTATTGTTTGGCTGGAAGACGTGGGGTTTTAAGAGGCGGAGTCACCTAGTGCAG | 8370 fluorescence intensity (a.u.) |
| AGATGCCTCGTGCTAGGTTTGATTGGTTGGTTGGTTGGTACGGAGTCACCTAGTGCAG | 19400 fluorescence intensity (a.u.) |
| TCGTGGTGGTGGTGGTGGTGGAAGTTAGGGTTTGAGGGTTCGGAGTCACCTAGTGCAG | 17300 fluorescence intensity (a.u.) |
| TTTCTCATATGTTTGACCATTCGTCTTATTAAAAAAATTTCGGAGTCACCTAGTGCAG | 8930 fluorescence intensity (a.u.) |
| GCAAGGTGTACCCGCAGTTCTCACGGTTACCACCATTTTCCGGAGTCACCTAGTGCAG | 8430 fluorescence intensity (a.u.) |
| TTTTCGCATGTTTCTTTTCTTTTTTTTTCTTTTCTTTTCCCGGAGTCACCTAGTGCAG | 16600 fluorescence intensity (a.u.) |
| ATCAACCATGAACCATCCGCGCCCGCGCACCTCCTCCTCTCGGAGTCACCTAGTGCAG | 8100 fluorescence intensity (a.u.) |
| CTGGTTCGGGAATTTCTGGGTGTATAGGGAAATAATTTATCGGAGTCACCTAGTGCAG | 8060 fluorescence intensity (a.u.) |
| CATCCGTTTCAAAATGTTTGACACCGTTGACTTTTTAGCACGGAGTCACCTAGTGCAG | 26200 fluorescence intensity (a.u.) |
| AGAACTAGAAGACCACACGCTGTCTCACTTGTTGCAAAATCGGAGTCACCTAGTGCAG | 8050 fluorescence intensity (a.u.) |
| AATCTAACATGGATTTGCGCACACACTTGTCGTAACGTACCGGAGTCACCTAGTGCAG | 9480 fluorescence intensity (a.u.) |

| Sequence | binding signal |
| --- | --- |
| CGTTCTGTCATTTGGGTTTTATGTTTGTTCTCTCTTGTTTCGGAGTCACCTAGTGCAG | 12000 fluorescence intensity (a.u.) |
| GGTGGTGGTGGTGGTGGATCGGGTGGCTTTGGCTGAGATGCGGAGTCACCTAGTGCAG | 18100 fluorescence intensity (a.u.) |
| GGAGGTCGGTGGCCTCGGCGGTGGAGGTCGGGGTCGGGGACGGAGTCACCTAGTGCAG | 16500 fluorescence intensity (a.u.) |
| ACTGCCCTTATCATTTCCGATTCCGTTTCCGAGAAAATATCGGAGTCACCTAGTGCAG | 9240 fluorescence intensity (a.u.) |
| AGGGAGCCTATTTTAATGTATGACACCGTTGACTTTTTTGCGGAGTCACCTAGTGCAG | 19200 fluorescence intensity (a.u.) |
| ACCATATGCATCTGAATTTGTTCTGAGTATACTCCATTTCCGGAGTCACCTAGTGCAG | 10600 fluorescence intensity (a.u.) |
| TTTTTTTGTGTTTTGCAATTTTATGTTTTGCACTTATTTTCGGAGTCACCTAGTGCAG | 8070 fluorescence intensity (a.u.) |
| GTGGGATTAGGATTGGAAAATGAATGAAGGGTTAGAATTACGGAGTCACCTAGTGCAG | 8560 fluorescence intensity (a.u.) |
| GAGTTAGCCATGGCCTGTCAATTACTGGAACTCTGTTGTACGGAGTCACCTAGTGCAG | 8220 fluorescence intensity (a.u.) |
| TTCCACACAATGTGCTAAAAGTTTGACTTTTACACGTCCACGGAGTCACCTAGTGCAG | 14500 fluorescence intensity (a.u.) |
| TATTGACTTTGGTCAAAGTCAAACTGTTTTAAATTTCACTCGGAGTCACCTAGTGCAG | 10500 fluorescence intensity (a.u.) |
| CGTTTTTTAATAGATGACGCCATTGACTTTTTCTCACATACGGAGTCACCTAGTGCAG | 11000 fluorescence intensity (a.u.) |
| CCACAACACCGCAACACACTGTCCTTGCTTCTTCATTGATCGGAGTCACCTAGTGCAG | 8750 fluorescence intensity (a.u.) |
| ATACAATCTACTTGAATCGTTTTTTCTTTACTTTTCAGTTCGGAGTCACCTAGTGCAG | 9840 fluorescence intensity (a.u.) |
| AACCCTCATCTACTTCTGGCCCTCTAAGAGTTCTCCACTACGGAGTCACCTAGTGCAG | 8400 fluorescence intensity (a.u.) |
| AGAGCTTGTGTGGTGGTGGGGCATCAGTGTGTCAGTTGTGCGGAGTCACCTAGTGCAG | 17100 fluorescence intensity (a.u.) |
| TTTAAAAGTCAACGGCGTCAGAGGGAGTATATATTTTAGCCGGAGTCACCTAGTGCAG | 9840 fluorescence intensity (a.u.) |
| GAGGAGGAGGTGGAGCTACTGGTGGTGGTGGTGGTGGTGGCGGAGTCACCTAGTGCAG | 16200 fluorescence intensity (a.u.) |
| CTAGAAGGTGACTTTTCCAACTCAACTCTCGTTTTTTCACCGGAGTCACCTAGTGCAG | 11500 fluorescence intensity (a.u.) |
| ATGCTCGATCACATGCTTAATTCTTAGCTTTGTCCTAGTTCGGAGTCACCTAGTGCAG | 8230 fluorescence intensity (a.u.) |
| AAACGCTATTGACTTTTTTTATAAATGTATGACCATTCGTCGGAGTCACCTAGTGCAG | 10400 fluorescence intensity (a.u.) |
| GGGTGGTCCTGCTTCTACCTTGTATACAAAACATTTCTTCCGGAGTCACCTAGTGCAG | 17000 fluorescence intensity (a.u.) |
| CATGGTGACATGTTGTGGGGCTGTGTCTTGTGGGTACAGTCGGAGTCACCTAGTGCAG | 8650 fluorescence intensity (a.u.) |
| CATTGACTTTTTTAAACATGTTTGACTGTTCGTCTTATTCCGGAGTCACCTAGTGCAG | 11500 fluorescence intensity (a.u.) |
| CACCCAAACCAAATCAAATCCGTCCATCCATTCGCCTCTACGGAGTCACCTAGTGCAG | 8960 fluorescence intensity (a.u.) |
| ATTCGTTTCGTATTTATGCCCGATATTATCCGTGCTTCTACGGAGTCACCTAGTGCAG | 9200 fluorescence intensity (a.u.) |

| Sequence | binding signal |
| --- | --- |
| GGGTTCACCACCAAACTCGCCACCTATAAACGCTCCTCGCCGGAGTCACCTAGTGCAG | 9030 fluorescence intensity (a.u.) |
| AGCCTACCAGCTGCACCGCAAATGCCGTGTACTGCTTTCTCGGAGTCACCTAGTGCAG | 8340 fluorescence intensity (a.u.) |
| CTTCGTCTCCGCTCCTCTCCGCCGCCTCGTCTCGTCGCCTCGGAGTCACCTAGTGCAG | 8430 fluorescence intensity (a.u.) |
| GTTTCCTGGTGGTCCAATATAATACCTAGATAAGGTGTATCGGAGTCACCTAGTGCAG | 8510 fluorescence intensity (a.u.) |
| ATCCGTTTTATATTATAAATCATTTGACTTTTTCTATTAGCGGAGTCACCTAGTGCAG | 8510 fluorescence intensity (a.u.) |
| ACCTCCTTTTCATACAGCCGGCGTGGCATTTGTGGGCCCACGGAGTCACCTAGTGCAG | 9220 fluorescence intensity (a.u.) |
| GTTTGCATGTTAAGCTTTAGGATTTGGTGGGTTATAATTTCGGAGTCACCTAGTGCAG | 10800 fluorescence intensity (a.u.) |
| GATCCGCATCACTGATTCACTGCACTTCGCCCGCCGTCTGCGGAGTCACCTAGTGCAG | 9810 fluorescence intensity (a.u.) |
| ACTGAGTACTGTTCGGTTGGGTCTGGCATCGGATGTTTCCCGGAGTCACCTAGTGCAG | 8340 fluorescence intensity (a.u.) |
| ACGTTGGATTGGTGGTGGACGGGCGCGATGGGTTGGGGTGCGGAGTCACCTAGTGCAG | 9930 fluorescence intensity (a.u.) |
| TTTTATATCCCTCACCGTACGATCCAACGTTCCGATTTCTCGGAGTCACCTAGTGCAG | 8890 fluorescence intensity (a.u.) |
| GGGATTTCATATATCTGGTTTTGCGGTTGGGGACGATTTTCGGAGTCACCTAGTGCAG | 12300 fluorescence intensity (a.u.) |
| TTGACATAAATTTTCAACCAACCCGTTGTTTTTGTTTTACCGGAGTCACCTAGTGCAG | 9250 fluorescence intensity (a.u.) |
| AGTTTTGGGGTGAATTCAATTGAGGTTGCTACAGTTTAATCGGAGTCACCTAGTGCAG | 8760 fluorescence intensity (a.u.) |
| ACGCGGGGATGGATGATGGTGGTGGCGGCGAGGGGATGATCGGAGTCACCTAGTGCAG | 9170 fluorescence intensity (a.u.) |
| TACTTATATTTACTTGCAGATCAGTTGCCTGCCAATACCGCGGAGTCACCTAGTGCAG | 8390 fluorescence intensity (a.u.) |
| GGTGGTTGGCGCGCGTTTTCTTGTGTGGTTTTTTGTGTCGCGGAGTCACCTAGTGCAG | 14200 fluorescence intensity (a.u.) |
| CACCTCACCCTCACCCGCACACGCCGACACCCCGACGCGTCGGAGTCACCTAGTGCAG | 9390 fluorescence intensity (a.u.) |
| GGGAAAGTGGTTGGCGGATATTCTTGTTTTCTTTTTTTGTCGGAGTCACCTAGTGCAG | 12500 fluorescence intensity (a.u.) |
| CAGGGGTGGGTGTTAGCTGTTGTGCAAGAAGTGGTGTTTGCGGAGTCACCTAGTGCAG | 10600 fluorescence intensity (a.u.) |
| GCTGTGGGTAGGCCGGCGCCGCCGGCCGACGGGTGGGGAGCGGAGTCACCTAGTGCAG | 8420 fluorescence intensity (a.u.) |
| CCTGTAATACTCTCTCCGTCTATAAATATTTGACGCCGTTCGGAGTCACCTAGTGCAG | 8560 fluorescence intensity (a.u.) |
| CCAGGAGGGTGAGCTTGATGCAGGGGCGGGTGCGGGCGAGCGGAGTCACCTAGTGCAG | 12500 fluorescence intensity (a.u.) |
| ATCTTTTTGTTGTCTTTGAATTCAGTCTGTTTTTCTCATTCGGAGTCACCTAGTGCAG | 17900 fluorescence intensity (a.u.) |
| ATCTAGGATACCGTTGACTTTTCGTACTAACATTTGACGTCGGAGTCACCTAGTGCAG | 32800 fluorescence intensity (a.u.) |
| GTATTCCTACTTGAACTCTTCTTTTACTTTATTTTTCTAACGGAGTCACCTAGTGCAG | 10600 fluorescence intensity (a.u.) |
